Screening data from PubChem BioAssay.
The list is not random: actives were taken first. Their share in the collection is about 4.1%.
DAX1 inh-1: inhibitors of DAX1 repression of SF-1 activated StAR promoter | HEK293T StAR-luciferase reporter, SF-1/DAX-1 repression relief | inhibition, % at 6.8 µM | 1.1% of 370,000 active;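 active = inhibition above the mean over all tested compounds plus 3 SD, cut at about 3.6% in these data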;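 note: 0% = DAX-1 cells with DMSO and 100% = cells lacking DAX-1 with DMSO; higher inhibition means more luminescence from relief of DAX-1 repression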
hgDAF12 agonist: agonists of H. glycines DAF-12 nuclear receptor; activation, % at 6.8 µM; HEK293 GAL4-hgDAF12 UAS-luciferase reporter, agonist luminescence; normalized to butyrate control; 1.8% of 370,000 active;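 active = activation above a cutoff set at the mean of all screened compounds plus 3 SD, cut at about 10% in these data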;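 note: 0% = DMSO wells and 100% = sodium butyrate wells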
DAX1 inh-2: inhibitors of human orphan nuclear receptor DAX1 (NR0B1). HEK293 Gal4-DAX1 luciferase reporter, luminescence. 0.99% of 340,000 active. P51843. inhibition, % at 6.75 µM;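 active = inhibition above the mean over all tested compounds plus 3 SD, cut at about 4.2% in these data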;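 note: 0% = DAX1-transfected cells with DMSO and 100% = empty-vector control cells with DMSO; inhibition shows as a rise in luminescence from relieved DAX1 repression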
Target sequence (P51843 207-470 limits assumed): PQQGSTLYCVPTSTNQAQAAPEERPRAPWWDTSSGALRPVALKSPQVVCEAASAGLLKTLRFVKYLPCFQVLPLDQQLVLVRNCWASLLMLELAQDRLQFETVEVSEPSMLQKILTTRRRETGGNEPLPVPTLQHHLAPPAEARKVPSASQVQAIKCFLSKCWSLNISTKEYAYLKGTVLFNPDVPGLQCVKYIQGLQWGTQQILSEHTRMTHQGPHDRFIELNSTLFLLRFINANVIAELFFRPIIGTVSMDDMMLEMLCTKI
ssDAF12 agonist: S. stercoralis DAF-12 activation, primary screen. AID 652126. 1% of 370,000 active. activation, % at 6.8 µM. HEK293 ssDAF-12/GRIP1 lit1-tk-luc reporter, luminescence; % of 3 µM dafachronic acid response;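 active = activation above the mean over all tested compounds plus 3 SD, cut at about 0.9% in these data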;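 note: 0% = DMSO-only wells and 100% = 3 µM delta7-dafachronic acid wells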
hcDAF-12 act: H. contortus DAF-12 activation, primary screen; HEK293 hcDAF-12 lit1-tk-luc reporter, luminescence; 0% DMSO, 100% Δ7-dafachronic acid; activation, % at 6.8 µM; 1.4% of 370,000 active; AID 652067;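 active = activation above the mean of all tested compounds plus 3 SD, cut at about 5.5% in these data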;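 note: 100% = response to 3 µM Δ7-dafachronic acid high control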
hgDAF12 ag: hgDAF-12 agonism, confirmation assay | shares compounds with hgDAF12 agonist | HEK293 GAL4-hgDAF12 luciferase reporter, agonist mode; percent of butyrate response | activation, % at 6.8 µM | 80% of 3,300 active;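 active = mean activation over triplicate wells above the hit cutoff derived from the earlier primary screen, cut at about 11% in these data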;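 note: 0% = DMSO low control and 100% = 2 mM sodium butyrate high control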
LXRb DAF12 ctr: counter-screen for DAF-12 agonists: agonists of human LXR-beta; shares compounds with hgDAF12 agonist; HEK293 Gal4-LXR luciferase reporter, 24 h; activation, % at 6.8 µM; 3,300 tested, under 10 active;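 active = mean activation of the triplicate above a set limit carried over from the primary screen, none filed active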
Target sequence (P55055 whole entry, looked up, the tested form may be a part): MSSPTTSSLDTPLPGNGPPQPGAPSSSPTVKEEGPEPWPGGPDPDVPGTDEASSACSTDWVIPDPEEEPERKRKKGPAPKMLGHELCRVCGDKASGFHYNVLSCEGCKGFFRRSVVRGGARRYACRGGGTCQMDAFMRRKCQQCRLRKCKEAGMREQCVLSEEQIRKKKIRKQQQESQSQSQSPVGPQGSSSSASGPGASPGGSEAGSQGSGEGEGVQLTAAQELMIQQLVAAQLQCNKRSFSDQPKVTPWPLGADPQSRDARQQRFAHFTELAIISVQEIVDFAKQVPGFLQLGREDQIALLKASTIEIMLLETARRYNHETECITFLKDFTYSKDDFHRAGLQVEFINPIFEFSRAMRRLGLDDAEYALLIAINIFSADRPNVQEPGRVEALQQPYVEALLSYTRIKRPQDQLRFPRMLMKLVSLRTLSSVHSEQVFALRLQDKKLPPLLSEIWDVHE
* = called active by the depositor.

How did CCCCN1C(=O)C(=O)N(c2ccccc2)C1=S do in these assays?
DAX1 inh-1: 4.1*; hgDAF12 agonist: 15.5*; DAX1 inh-2: 2.0; ssDAF12 agonist: -0.2; hcDAF-12 act: 3.8; hgDAF12 ag: 14.0*; LXRb DAF12 ctr: 0.7

What do the screens show for `C[C@H]1COc2cccc(F)c2S(=O)(=O)N1C`?
DAX1 inh-1: 0.8; hgDAF12 agonist: 0.3; ssDAF12 agonist: -1.8; hcDAF-12 act: -0.9

How did O=C(Nc1ccc(-c2ccccc2)cc1)c1ccccc1 do in these assays?
DAX1 inh-1: -0.2; hgDAF12 agonist: -1.5; DAX1 inh-2: -1.7; ssDAF12 agonist: -1.4; hcDAF-12 act: -1.3

Results for COc1ccc(C(=O)Nc2ccc([N+](=O)[O-])cn2)c(OC)c1 ?
DAX1 inh-1: 2.8; hgDAF12 agonist: 18.7*; DAX1 inh-2: 3.6; ssDAF12 agonist: 0.4; hcDAF-12 act: 4.5; hgDAF12 ag: 19.7*; LXRb DAF12 ctr: 1.0

How did OCc1ccc(N=Nc2ccccc2)cc1 do in these assays?
DAX1 inh-1: 2.1; hgDAF12 agonist: 13.4*; DAX1 inh-2: 2.9; ssDAF12 agonist: -0.3; hcDAF-12 act: 2.7; hgDAF12 ag: 16.9*; LXRb DAF12 ctr: 0.8

What do the screens show for `CN1[C@@H](Cc2ccccc2)COc2cc(F)ccc2S1(=O)=O`?
DAX1 inh-1: -0.8; hgDAF12 agonist: -2.5; ssDAF12 agonist: -1.1; hcDAF-12 act: -2.3

How did CCCCCC[C@@H](CN(CCCC)S(C)(=O)=O)c1ccccc1 do in these assays?
DAX1 inh-1: -1.7; hgDAF12 agonist: 2.4; ssDAF12 agonist: -0.8; hcDAF-12 act: -2.3

Results for Cc1ncoc1C(=O)N1CCc2c([nH]c3ccccc23)C1c1ccccc1F (stereo not drawn) ?
DAX1 inh-1: 0.6; hgDAF12 agonist: 16.1*; DAX1 inh-2: -0.9; ssDAF12 agonist: 0.4; hcDAF-12 act: 3.4; hgDAF12 ag: 2.5; LXRb DAF12 ctr: 0.0

How did Cc1ccc2nc(-c3ccc(NC(=S)NCCC(C)C)cc3)sc2c1 do in these assays?
DAX1 inh-1: 3.2; hgDAF12 agonist: 13.6*; DAX1 inh-2: 1.9; ssDAF12 agonist: 0.4; hcDAF-12 act: 3.9; hgDAF12 ag: 15.1*; LXRb DAF12 ctr: 0.6

How did Cc1cc(Cl)ccc1NC(=S)NCc1ccccc1 do in these assays?
DAX1 inh-1: 0.1; hgDAF12 agonist: -0.1; DAX1 inh-2: 0.4; ssDAF12 agonist: -0.7; hcDAF-12 act: -0.7

How did Cc1ccc(NC(=S)NCc2cccnc2)cc1 do in these assays?
DAX1 inh-1: -0.2; hgDAF12 agonist: -0.2; DAX1 inh-2: -0.8; ssDAF12 agonist: -0.5; hcDAF-12 act: 1.1

How did Cc1nc2oc3ccccc3c(=O)c2cc1C(=O)O do in these assays?
DAX1 inh-1: 0.3; hgDAF12 agonist: 0.5; DAX1 inh-2: -0.4; ssDAF12 agonist: -0.8; hcDAF-12 act: -0.4

How did CC(C)CNC(=O)c1cc(-c2ccco2)on1 do in these assays?
DAX1 inh-1: 0.7; hgDAF12 agonist: 6.6; DAX1 inh-2: 0.4; ssDAF12 agonist: -1.4; hcDAF-12 act: 2.4

What do the screens show for `COC(=O)c1sc2nc3c(cc2c1N)COC(C)(C)C3`?
DAX1 inh-1: 4.0*; hgDAF12 agonist: 16.5*; DAX1 inh-2: 1.4; ssDAF12 agonist: 0.1; hcDAF-12 act: 2.5; hgDAF12 ag: 16.9*; LXRb DAF12 ctr: 0.7

How did O=C(/C=C/c1ccccc1)C1=C(O)C(=O)N(CCO)C1c1ccccc1[N+](=O)[O-] (stereo not drawn) do in these assays?
DAX1 inh-1: 0.8; hgDAF12 agonist: 2.5; DAX1 inh-2: -1.0; ssDAF12 agonist: 0.9; hcDAF-12 act: 3.7

How did Cc1nn(Cc2c(F)c(F)c(F)c(F)c2F)c(C)c1NC(=O)c1cccc(COc2ccc(Cl)cc2)c1 do in these assays?
DAX1 inh-1: 1.2; hgDAF12 agonist: 15.0*; DAX1 inh-2: -1.1; ssDAF12 agonist: -0.8; hcDAF-12 act: 1.0; hgDAF12 ag: 6.1; LXRb DAF12 ctr: 0.3

What do the screens show for `FC(F)(F)c1ccccc1Cc1c(-c2ccccc2)nc2ccc(Cl)cn12`?
DAX1 inh-1: 0.8; hgDAF12 agonist: 6.1; ssDAF12 agonist: -0.1; hcDAF-12 act: 2.2

Results for CCN(C[C@H]1[C@@H](c2ccc(C3=CCCC3)cc2)[C@H](CO)N1Cc1ccccn1)S(=O)(=O)c1ccccc1[N+](=O)[O-] ?
DAX1 inh-1: -1.8; hgDAF12 agonist: -2.5; ssDAF12 agonist: -0.5; hcDAF-12 act: 0.3

Results for O=C(NCc1ccccc1F)C1C2C=CC3(CN(Cc4ccccc4)C(=O)C13)O2 (stereo not drawn) ?
DAX1 inh-1: 0.3; hgDAF12 agonist: -1.5; ssDAF12 agonist: -1.2; hcDAF-12 act: -2.0

How did N/C(=N\N=C\c1ccc(O)c(O)c1)c1nonc1N do in these assays?
DAX1 inh-1: 1.1; hgDAF12 agonist: 15.3*; DAX1 inh-2: 2.6; ssDAF12 agonist: 0.1; hcDAF-12 act: 2.4; hgDAF12 ag: 6.5; LXRb DAF12 ctr: 0.2

Results for CCCNC(=O)c1cc(-c2ccco2)on1 ?
DAX1 inh-1: 0.0; hgDAF12 agonist: 47.4*; DAX1 inh-2: 1.9; ssDAF12 agonist: -0.8; hcDAF-12 act: 4.1; hgDAF12 ag: 36.9*; LXRb DAF12 ctr: 0.3

Results for COC(=O)C1=C(C)N(Cc2ccc(C(F)(F)F)cc2)C(=NCc2ccccc2C(F)(F)F)NC1c1ccc(C(F)(F)F)cc1 (stereo not drawn) ?
DAX1 inh-1: -0.2; hgDAF12 agonist: 2.2; ssDAF12 agonist: -0.7; hcDAF-12 act: -1.4

How did Cc1ccc(NC(=O)Cn2nnc(-c3ccc4c(c3)OCO4)n2)cc1F do in these assays?
DAX1 inh-1: -0.2; hgDAF12 agonist: -0.1; DAX1 inh-2: 1.4; ssDAF12 agonist: -0.7; hcDAF-12 act: 0.3

What do the screens show for `CC(=O)Nc1sc2c(c1-c1nc3ccccc3s1)CCOC2`?
hgDAF12 agonist: 3.9; ssDAF12 agonist: -1.9; hcDAF-12 act: -0.7

What do the screens show for `CC(C)Cc1cc(C(=O)NCc2cccs2)no1`?
DAX1 inh-1: 4.3*; hgDAF12 agonist: 18.7*; DAX1 inh-2: 3.0; ssDAF12 agonist: 0.9; hcDAF-12 act: 2.1; hgDAF12 ag: 13.2*; LXRb DAF12 ctr: 0.5

What do the screens show for `COc1cccc(C(=O)Nc2ccc(C(F)(F)F)n(C)c2=O)c1`?
DAX1 inh-1: 2.4; hgDAF12 agonist: 18.0*; DAX1 inh-2: 1.6; ssDAF12 agonist: -1.2; hcDAF-12 act: 6.3*; hgDAF12 ag: 14.3*; LXRb DAF12 ctr: 0.6

What do the screens show for `COc1ccc(C(=O)NC(=S)N2CCNC(=O)C2)cc1Br`?
DAX1 inh-1: -0.1; hgDAF12 agonist: 0.2; DAX1 inh-2: 3.2; ssDAF12 agonist: -1.4; hcDAF-12 act: 1.8
